Consider 40 sequences from paper PMC7862700, “An all-to-all approach to the identification of sequence-specific readers for epigenetic DNA modifications on cytosine”.

For one assay, the target named is T1, GABPA (Homo sapiens, UniProt Q06546 1-454).
T1 sequence: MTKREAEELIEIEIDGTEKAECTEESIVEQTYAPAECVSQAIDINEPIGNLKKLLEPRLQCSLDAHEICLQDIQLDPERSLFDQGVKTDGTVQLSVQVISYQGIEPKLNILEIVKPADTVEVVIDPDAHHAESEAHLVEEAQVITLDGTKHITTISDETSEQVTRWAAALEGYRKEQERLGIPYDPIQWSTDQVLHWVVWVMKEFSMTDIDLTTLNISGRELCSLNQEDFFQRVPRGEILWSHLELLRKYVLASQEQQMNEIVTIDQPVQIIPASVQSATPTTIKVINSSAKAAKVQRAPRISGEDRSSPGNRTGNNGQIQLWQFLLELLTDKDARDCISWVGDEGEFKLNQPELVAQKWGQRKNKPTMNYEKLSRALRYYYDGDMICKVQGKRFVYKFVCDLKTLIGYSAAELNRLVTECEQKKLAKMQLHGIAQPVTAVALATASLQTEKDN
Put plainly: DAPPL (digital affinity profiling via proximity ligation, sequencing); 10 mM Tris-HCl pH 7.5, 50 mM NaCl, 1 mM DTT, 4% glycerol, room temperature, 30 min; GST-TFs on glutathione beads, 16-mer random dsDNA library, 0.1% formaldehyde crosslink after washing; high values mean tight binding. The note with it: protein: recombinant; tags: N-terminal GST; dsDNA, one strand shown. The method, boiled down:
(§1)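 The binding signal reported is, for every hexamer, its read frequency for a factor over its read frequency for the tag-only sample. Reads came from pools of yeast-expressed, GST-fused human transcription factors on glutathione beads, barcoded with DNA and mixed with that sample, which were incubated with 200 nmole of a random double-stranded 16-mer DNA library in Tris/NaCl/DTT/glycerol buffer at room temperature for 30 min. After washing, the pools were crosslinked with 0.1% formaldehyde, proximity-ligated with BsaI/T4 ligase for 1 h at 37 °C, PCR-amplified and sequenced on an Illumina NextSeq500.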
Turning to CCGCCG, the binding signal was 1.41 fold enrichment (6-mer frequency, TF over GST control).
On the same count and under the same terms, next, CGTATC: 1.29 fold enrichment (6-mer frequency, TF over GST control); CACACT: 1.17 fold enrichment (6-mer frequency, TF over GST control); TGGCAG: 1.07 fold enrichment (6-mer frequency, TF over GST control).
For GTCCTC, the binding signal is 1.17 fold enrichment (6-mer frequency, TF over GST control).
Still for that read-out and setting: the value for GACTAC was 1.15 fold enrichment (6-mer frequency, TF over GST control); that for CCAACA was 1.09 fold enrichment (6-mer frequency, TF over GST control).
As to GTACAA, the binding signal is 1.01 fold enrichment (6-mer frequency, TF over GST control).
Same read-out and setting: next, TGCACC: 1.25 fold enrichment (6-mer frequency, TF over GST control); CCCCCG: 1.03 fold enrichment (6-mer frequency, TF over GST control); CGACAC: 1.16 fold enrichment (6-mer frequency, TF over GST control).
The same measure, in the same setting: next, CTGTCC: 1.29 fold enrichment (6-mer frequency, TF over GST control); GCACCC: 1.25 fold enrichment (6-mer frequency, TF over GST control); GACATC: 1.31 fold enrichment (6-mer frequency, TF over GST control).
As to CACATA, the binding signal was 1.11 fold enrichment (6-mer frequency, TF over GST control).
Same read-out and setting: next, CGTACC: 1.18 fold enrichment (6-mer frequency, TF over GST control); GCTTGG: 1.12 fold enrichment (6-mer frequency, TF over GST control).
Same read-out and setting: the value for ACACAC was 1.21 fold enrichment (6-mer frequency, TF over GST control); that for TGCGAC was 1.21 fold enrichment (6-mer frequency, TF over GST control); that for CCGTCA was 1.19 fold enrichment (6-mer frequency, TF over GST control).

The target in another assay is T2, ERG (Homo sapiens, UniProt P11308 1-479).
T2 sequence: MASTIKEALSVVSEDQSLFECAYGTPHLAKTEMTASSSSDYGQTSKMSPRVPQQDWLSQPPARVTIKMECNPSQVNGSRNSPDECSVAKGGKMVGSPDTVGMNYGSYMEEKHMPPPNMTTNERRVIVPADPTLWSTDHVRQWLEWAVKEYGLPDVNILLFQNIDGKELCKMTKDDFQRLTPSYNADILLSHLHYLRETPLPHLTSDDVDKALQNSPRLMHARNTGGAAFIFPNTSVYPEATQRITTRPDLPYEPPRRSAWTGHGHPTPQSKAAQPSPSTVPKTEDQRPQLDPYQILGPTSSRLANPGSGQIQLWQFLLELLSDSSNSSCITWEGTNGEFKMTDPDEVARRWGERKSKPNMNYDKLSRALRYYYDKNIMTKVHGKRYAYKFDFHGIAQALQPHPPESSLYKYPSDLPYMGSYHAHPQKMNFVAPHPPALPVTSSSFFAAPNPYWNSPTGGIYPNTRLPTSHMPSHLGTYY
The description is as above. The following applies: protein: recombinant; tags: N-terminal GST; dsDNA, one strand shown. The method, boiled down: as §1
On to CACCCT, for which the binding signal is 1.16 fold enrichment (6-mer frequency, TF over GST control).
On the same count and under the same terms, the value for TGCGGA was 1.37 fold enrichment (6-mer frequency, TF over GST control).
With CTCACC, the binding signal was 1.13 fold enrichment (6-mer frequency, TF over GST control).
For GCCACT, the binding signal is 1.23 fold enrichment (6-mer frequency, TF over GST control).
TGTCAC: the binding signal is 1.11 fold enrichment (6-mer frequency, TF over GST control).
In the case of GCTACA, the binding signal was 1.13 fold enrichment (6-mer frequency, TF over GST control).
The same measure, in the same setting: next, CCACAT: 1.15 fold enrichment (6-mer frequency, TF over GST control).
On to CACAAC, for which the binding signal was 1.25 fold enrichment (6-mer frequency, TF over GST control).
Regarding GGCCTC, the binding signal is 1.19 fold enrichment (6-mer frequency, TF over GST control).
In the case of GCTACC, the binding signal was 1.26 fold enrichment (6-mer frequency, TF over GST control).
As for ACAACC, the binding signal was 1.22 fold enrichment (6-mer frequency, TF over GST control).
For CAACAT, the binding signal was 1.2 fold enrichment (6-mer frequency, TF over GST control).
Still for that read-out and setting: next, CAAACT: 1.12 fold enrichment (6-mer frequency, TF over GST control).
Same read-out and setting: next, TGCATG: 1.13 fold enrichment (6-mer frequency, TF over GST control).
The same measure, in the same setting: the value for GTCCTT was 1.22 fold enrichment (6-mer frequency, TF over GST control); that for GGATGC was 1.16 fold enrichment (6-mer frequency, TF over GST control); that for AGCGAC was 1.23 fold enrichment (6-mer frequency, TF over GST control).
Consider AACCGG, for which the binding signal is 1.73 fold enrichment (6-mer frequency, TF over GST control).
Still for that read-out and setting: the value for ACCTGA was 1.12 fold enrichment (6-mer frequency, TF over GST control).
Still for that read-out and setting: the value for CCCGGC was 1.15 fold enrichment (6-mer frequency, TF over GST control); that for CCGCCG was 1.37 fold enrichment (6-mer frequency, TF over GST control); that for CGTATC was 1.28 fold enrichment (6-mer frequency, TF over GST control).
The same measure, in the same setting: next, CACACT: 1.18 fold enrichment (6-mer frequency, TF over GST control); TGGCAG: 1.01 fold enrichment (6-mer frequency, TF over GST control); GTCCTC: 1.21 fold enrichment (6-mer frequency, TF over GST control).
With GACTAC, the binding signal was 1.07 fold enrichment (6-mer frequency, TF over GST control).
On the same count and under the same terms, the value for CCAACA was 1 fold enrichment (6-mer frequency, TF over GST control); that for GTACAA was 1.11 fold enrichment (6-mer frequency, TF over GST control); that for TGCACC was 1.09 fold enrichment (6-mer frequency, TF over GST control).
Still for that read-out and setting: next, CCCCCG: 1.18 fold enrichment (6-mer frequency, TF over GST control).
Turning to CGACAC, the binding signal is 1.23 fold enrichment (6-mer frequency, TF over GST control).
Same read-out and setting: the value for CTGTCC was 1.28 fold enrichment (6-mer frequency, TF over GST control).
Still for that read-out and setting: the value for GCACCC was 1.17 fold enrichment (6-mer frequency, TF over GST control); that for GACATC was 1.27 fold enrichment (6-mer frequency, TF over GST control); that for CACATA was 1.14 fold enrichment (6-mer frequency, TF over GST control).
Same read-out and setting: next, CGTACC: 1.12 fold enrichment (6-mer frequency, TF over GST control); GCTTGG: 1.09 fold enrichment (6-mer frequency, TF over GST control).
With ACACAC, the binding signal was 1.22 fold enrichment (6-mer frequency, TF over GST control).
Still for that read-out and setting: next, TGCGAC: 1.26 fold enrichment (6-mer frequency, TF over GST control).
Still for that read-out and setting: next, CCGTCA: 1.31 fold enrichment (6-mer frequency, TF over GST control).

The target of a further assay is ELF1 (Homo sapiens, UniProt P32519 1-619). Described as above. The note with it: protein: recombinant; tags: N-terminal GST; dsDNA, one strand shown. The method, boiled down: as §1
Chain of ELF1 (P32519 whole entry): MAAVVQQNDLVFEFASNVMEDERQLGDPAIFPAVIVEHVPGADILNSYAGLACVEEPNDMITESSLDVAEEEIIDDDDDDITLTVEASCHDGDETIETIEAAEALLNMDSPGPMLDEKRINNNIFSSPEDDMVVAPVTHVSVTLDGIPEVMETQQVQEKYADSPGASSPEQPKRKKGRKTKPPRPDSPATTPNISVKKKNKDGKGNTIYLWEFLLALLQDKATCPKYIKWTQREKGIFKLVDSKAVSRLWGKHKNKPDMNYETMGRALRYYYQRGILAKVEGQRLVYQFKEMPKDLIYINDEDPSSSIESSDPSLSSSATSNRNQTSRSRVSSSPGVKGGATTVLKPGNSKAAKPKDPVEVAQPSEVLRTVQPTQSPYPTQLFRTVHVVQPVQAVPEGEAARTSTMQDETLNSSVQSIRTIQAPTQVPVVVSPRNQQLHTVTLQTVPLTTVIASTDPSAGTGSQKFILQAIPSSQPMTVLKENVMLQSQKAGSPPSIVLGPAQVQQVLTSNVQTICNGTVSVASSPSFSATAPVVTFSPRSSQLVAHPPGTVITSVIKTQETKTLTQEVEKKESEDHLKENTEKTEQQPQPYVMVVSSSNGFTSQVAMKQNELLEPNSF
For CACCCT, the binding signal was 1.16 fold enrichment (6-mer frequency, TF over GST control).
Consider TGCGGA, for which the binding signal was 1.32 fold enrichment (6-mer frequency, TF over GST control).
The same measure, in the same setting: the value for CTCACC was 1.2 fold enrichment (6-mer frequency, TF over GST control); that for GCCACT was 1.23 fold enrichment (6-mer frequency, TF over GST control); that for TGTCAC was 1.23 fold enrichment (6-mer frequency, TF over GST control).
For GCTACA, the binding signal is 1.17 fold enrichment (6-mer frequency, TF over GST control).
On the same count and under the same terms, the value for CCACAT was 1.25 fold enrichment (6-mer frequency, TF over GST control).
Same read-out and setting: the value for CACAAC was 1.28 fold enrichment (6-mer frequency, TF over GST control); that for GGCCTC was 1.17 fold enrichment (6-mer frequency, TF over GST control).
On the same count and under the same terms, the value for GCTACC was 1.29 fold enrichment (6-mer frequency, TF over GST control); that for ACAACC was 1.16 fold enrichment (6-mer frequency, TF over GST control).
Take CAACAT: the binding signal is 1.2 fold enrichment (6-mer frequency, TF over GST control).
The same measure, in the same setting: the value for CAAACT was 1.17 fold enrichment (6-mer frequency, TF over GST control); that for TGCATG was 1.15 fold enrichment (6-mer frequency, TF over GST control); that for GTCCTT was 1.26 fold enrichment (6-mer frequency, TF over GST control).
On the same count and under the same terms, the value for GGATGC was 1 fold enrichment (6-mer frequency, TF over GST control); that for AGCGAC was 1.17 fold enrichment (6-mer frequency, TF over GST control).
Turning to AACCGG, the binding signal was 1.46 fold enrichment (6-mer frequency, TF over GST control).
The same measure, in the same setting: the value for ACCTGA was 1.14 fold enrichment (6-mer frequency, TF over GST control).
Take CCCGGC: the binding signal is 1.17 fold enrichment (6-mer frequency, TF over GST control).
Still for that read-out and setting: next, CCGCCG: 1.26 fold enrichment (6-mer frequency, TF over GST control).
In the case of CGTATC, the binding signal is 1.23 fold enrichment (6-mer frequency, TF over GST control).
Turning to CACACT, the binding signal was 1.21 fold enrichment (6-mer frequency, TF over GST control).
Still for that read-out and setting: next, TGGCAG: 1.06 fold enrichment (6-mer frequency, TF over GST control); GTCCTC: 1.18 fold enrichment (6-mer frequency, TF over GST control); GACTAC: 1.15 fold enrichment (6-mer frequency, TF over GST control).
For CCAACA, the binding signal was 1.04 fold enrichment (6-mer frequency, TF over GST control).
On the same count and under the same terms, next, GTACAA: 1.11 fold enrichment (6-mer frequency, TF over GST control); TGCACC: 1.2 fold enrichment (6-mer frequency, TF over GST control); CCCCCG: 1.1 fold enrichment (6-mer frequency, TF over GST control).
As for CGACAC, the binding signal is 1.24 fold enrichment (6-mer frequency, TF over GST control).
On the same count and under the same terms, the value for CTGTCC was 1.28 fold enrichment (6-mer frequency, TF over GST control).
As for GCACCC, the binding signal was 1.16 fold enrichment (6-mer frequency, TF over GST control).
The same measure, in the same setting: next, GACATC: 1.21 fold enrichment (6-mer frequency, TF over GST control); CACATA: 1.18 fold enrichment (6-mer frequency, TF over GST control).
Same read-out and setting: next, CGTACC: 1.15 fold enrichment (6-mer frequency, TF over GST control).
Consider GCTTGG, for which the binding signal is 1.08 fold enrichment (6-mer frequency, TF over GST control).
Take ACACAC: the binding signal is 1.19 fold enrichment (6-mer frequency, TF over GST control).
For TGCGAC, the binding signal is 1.22 fold enrichment (6-mer frequency, TF over GST control).
Same read-out and setting: the value for CCGTCA was 1.28 fold enrichment (6-mer frequency, TF over GST control).
